Assay [1] deals with Human papillomavirus type 1a protein E7 (residues 44-93). Description: HPV1a E7 fragment binders on microarrays, primary screen, biochemical, small-molecule microarray, residues 44-93, 635 nm fluorescence (AID 1108).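 Further: E7 fragment applied at 1 µg/mL in TBST for 1 h at 4 C; score combines spot fluorescence with its signal to noise ratio.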 To be noted: small-molecule microarray binding, fluorescence 635 nm; higher = more signal.
Assay [2] can be described thus: modulators of HCV replicon luciferase signal, primary screen, HCV replication inhibitor project, Huh7 cells, luciferase reporter (AID 1109).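 Further: huh7 hepatoma cells harbouring a luciferase neomycin HCV replicon reporter; luciferase luminescence as measure of HCV replicon replication; test concentration not given here.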 To be noted: 48 h, higher = more signal. In general terms: Replicon systems follow genome replication, usually without infectious particles.
In assay [3] the target is Left-right determination factor 2 (Homo sapiens) (UniProt O00292). Description: LEFTY2 binders on small-molecule microarrays, primary screen, biochemical, small-molecule microarray, 635 nm fluorescence scan (AID 1110). To be noted: LEFTY2 binding, higher = more signal.
In assay [4] the target is Calmodulin-1 (Homo sapiens) (UniProt P0DP23). Description: CALM1 binders on microarrays, EGTA buffer, profiling panel, biochemical, small-molecule microarray, Cy5-labelled CALM1 (AID 1111).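 Further: labelled calmodulin applied in Tris saline Tween buffer holding calcium plus EGTA and DTT.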 The note with it: Cy5-CALM1 binding fluorescence, higher = more signal.
Assay [5] shares this target. The assay can be described thus: calcium-bound CALM1 binders on microarrays, profiling panel, artefact control for SMM control-protein annotation, biochemical, small-molecule microarray, Cy5-labelled CALM1, plus calcium (AID 1112).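 Further: score merges spot fluorescence with signal to noise from triplicate slides.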 The note with it: Cy5-CALM1 binding fluorescence, higher = more signal.
The nature of assay [6]: small-molecule microarray binders of probe aWnt5a, primary screen, biochemical, biotinylated probe, 635/667 nm fluorescence (AID 1113).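 Further: score merges 667 nm fluorescence intensity with signal-to-noise per printed feature.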 To be noted: higher = more signal.
Assay [7] can be described thus: small-molecule microarray binders of probe aShh, primary screen, biochemical, biotinylated probe, 635/667 nm fluorescence (AID 1114).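 Further: probe is biotin-labelled aShh protein from a stem cell growth factor screen; measures binding of labelled protein to compounds printed on the slide; score merges feature fluorescence at 667 nm with signal-to-noise.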 The note with it: higher = more signal.
The nature of assay [8]: small-molecule microarray binders of probe aNog, primary screen, biochemical, biotinylated probe, 635/667 nm fluorescence (AID 1115).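 Further: probe is biotinylated aNog protein used at 0.15 µg/mL for 1 h at 4 C; z-score combines 667 nm fluorescence of each spot with its signal to noise.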 The note with it: higher = more signal.
Assay [9] deals with Torsin-1A-interacting protein 1 (Homo sapiens) (UniProt Q5JTV8). Description: LAP1 binders from COS7 cell lysate, primary screen, small-molecule microarray, 635/667 nm fluorescence (AID 1116). To be noted: COS7-hLAP1 lysate binding, 635 nm fluorescence, higher = more signal.
The target of assay [10] is Alpha-bungarotoxin (Bungarus multicinctus) (UniProt P60615). The assay can be described thus: alpha-bungarotoxin binders on microarray, profiling panel, artefact control for SMM control protein annotation, biochemical, small-molecule microarray, Alexa647 label, 635/667 nm fluorescence (AID 1117). To be noted: alpha-BTX-A647 binding fluorescence, higher = more signal.
For the next assay, the target named is Albumin (Bos taurus) (UniProt P02769). The assay can be described thus: bovine serum albumin binders on microarray, profiling panel, artefact control for SMM control protein annotation, biochemical, small-molecule microarray, Alexa647 label, 635/667 nm fluorescence (AID 1118).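 Further: score merges 667 nm emission intensity and signal-to-noise per printed compound spot.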 The note with it: BSA-A647 binding, fluorescence 635 nm, higher = more signal.
Assay [11] can be described thus: small-molecule microarray binders of probe aXIP, primary screen, biochemical, NeuroSMM set, 635/667 nm fluorescence (AID 1119).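 Further: probe is the protein aXip251-270 applied at 1 µg/mL to compound-printed slides; binding of probe to printed compounds measured as 667 nm fluorescence plus signal to noise.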 The note with it: higher = more signal, called active from +8 up or from −8 down.
A short description of assay [12]: small-molecule binders of probe aNOTCH3, primary screen, biochemical, small-molecule microarray, 635/667 nm fluorescence (AID 1120).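 Further: probe is a biotin-tagged antibody raised against NOTCH3 rather than NOTCH3 protein; score merges spot fluorescence near 667 nm with spot signal to noise.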 To be noted: higher = more signal.
The nature of assay [13]: small-molecule binders of probe aNOTCH2, primary screen, biochemical, small-molecule microarray, 635/667 nm fluorescence (AID 1121).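 Further: score merges feature fluorescence read at 667 nm with its signal to noise.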 To be noted: higher = more signal.
Assay [14] has as its target Carbonic anhydrase 2 (Homo sapiens) (UniProt P00918). Description: CAII small-molecule binders, profiling panel, biochemical, small-molecule microarray, Alexa647-labelled CAII (AID 1122). The note with it: CAII-A647 binding fluorescence, higher = more signal.
Assay [15] can be described thus: COS7 lysate on small-molecule microarray, probe aHis, 635 nm (AID 1123).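 Further: z-score combines 667nm fluorescence intensity with signal-to-noise per printed compound spot.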 To be noted: COS7 cell lysate, fluorescence, higher = more signal.
The nature of assay [16]: compound binding in COS7 lysate, probe aLAP1, primary screen, cell lysate, small-molecule microarray (AID 1124).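 Further: lysate comes from COS7 cells expressing LAP1 and is applied at 0.3 µg/mL; score merges spot fluorescence near 667 nm with signal-to-noise over triplicate slides.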 To be noted: probe aLAP1, fluorescence, higher = more signal.
A further assay concerns Sam68 (KHDRBS1). Description: Sam68 small-molecule binders, primary screen, biochemical, small-molecule microarray, 635 nm fluorescence (AID 1125).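 Further: score merges 667 nm channel intensity with signal to noise over triplicate slides.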 To be noted: small-molecule microarray binding, higher = more signal.
Assay [17] has as its system Chordin-like protein 2 (CHRDL2). The assay can be described thus: CHRDL2 small-molecule binders, primary screen, biochemical, small-molecule microarray, 635 nm fluorescence (AID 1126).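 Further: printed compound slides probed with Chrdl2 protein at 4 µg/mL for 1 h at 4 C; score merges 667 nm emission intensity with signal to noise over three replicate slides.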 To be noted: small-molecule microarray binding, fluorescence 635 nm; higher = more signal.
The target in assay [18] is Concanavalin-A (Canavalia ensiformis) (UniProt P02866). Description: ConA small-molecule binders, primary screen, artefact control for SMM control protein annotation, biochemical, small-molecule microarray, Alexa647 label, 635 nm (AID 1127).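 Further: z combines 667 nm emission intensity with signal-to-noise across three replicate slides.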 The note with it: ConA-A647 binding fluorescence, higher = more signal.

The source made the active and inactive calls.

Chain of Left-right determination factor 2 (Homo sapiens) (O00292 whole entry, looked up): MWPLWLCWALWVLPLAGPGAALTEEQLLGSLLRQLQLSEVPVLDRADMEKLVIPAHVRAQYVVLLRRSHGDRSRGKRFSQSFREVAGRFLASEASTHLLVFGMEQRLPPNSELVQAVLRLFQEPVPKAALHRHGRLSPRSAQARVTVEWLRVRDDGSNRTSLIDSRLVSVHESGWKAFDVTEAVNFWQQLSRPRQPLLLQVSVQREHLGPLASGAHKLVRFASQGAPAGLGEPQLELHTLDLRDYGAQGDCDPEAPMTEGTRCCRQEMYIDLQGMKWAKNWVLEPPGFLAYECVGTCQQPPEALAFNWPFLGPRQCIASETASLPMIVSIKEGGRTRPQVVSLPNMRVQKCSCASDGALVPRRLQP
Chain of Concanavalin-A (Canavalia ensiformis) (P02866 whole entry, looked up): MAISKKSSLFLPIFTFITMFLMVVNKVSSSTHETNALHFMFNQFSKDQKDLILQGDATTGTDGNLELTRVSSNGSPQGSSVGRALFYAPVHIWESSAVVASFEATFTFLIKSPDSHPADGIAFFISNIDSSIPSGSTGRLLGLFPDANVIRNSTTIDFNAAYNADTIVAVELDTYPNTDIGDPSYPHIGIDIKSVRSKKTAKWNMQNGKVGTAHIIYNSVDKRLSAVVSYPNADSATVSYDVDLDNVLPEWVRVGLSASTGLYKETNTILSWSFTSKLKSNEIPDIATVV
Chain of Albumin (Bos taurus) (P02769 whole entry, looked up): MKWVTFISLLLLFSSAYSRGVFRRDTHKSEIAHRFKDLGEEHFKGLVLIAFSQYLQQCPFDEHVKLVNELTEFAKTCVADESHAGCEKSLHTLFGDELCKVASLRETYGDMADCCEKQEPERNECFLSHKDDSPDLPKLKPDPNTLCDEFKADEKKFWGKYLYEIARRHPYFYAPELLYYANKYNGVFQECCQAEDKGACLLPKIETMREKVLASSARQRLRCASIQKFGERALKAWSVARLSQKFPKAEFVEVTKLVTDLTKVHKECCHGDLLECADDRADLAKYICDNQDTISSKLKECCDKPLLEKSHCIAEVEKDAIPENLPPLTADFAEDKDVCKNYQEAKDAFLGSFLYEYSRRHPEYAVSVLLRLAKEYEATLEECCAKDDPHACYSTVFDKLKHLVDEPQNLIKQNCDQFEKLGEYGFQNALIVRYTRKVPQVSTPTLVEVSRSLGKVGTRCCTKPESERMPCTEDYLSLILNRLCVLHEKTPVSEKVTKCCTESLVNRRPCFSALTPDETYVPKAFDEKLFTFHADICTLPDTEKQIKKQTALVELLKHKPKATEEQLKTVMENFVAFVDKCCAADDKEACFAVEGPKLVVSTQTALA
Chain of Torsin-1A-interacting protein 1 (Homo sapiens) (Q5JTV8 whole entry, looked up): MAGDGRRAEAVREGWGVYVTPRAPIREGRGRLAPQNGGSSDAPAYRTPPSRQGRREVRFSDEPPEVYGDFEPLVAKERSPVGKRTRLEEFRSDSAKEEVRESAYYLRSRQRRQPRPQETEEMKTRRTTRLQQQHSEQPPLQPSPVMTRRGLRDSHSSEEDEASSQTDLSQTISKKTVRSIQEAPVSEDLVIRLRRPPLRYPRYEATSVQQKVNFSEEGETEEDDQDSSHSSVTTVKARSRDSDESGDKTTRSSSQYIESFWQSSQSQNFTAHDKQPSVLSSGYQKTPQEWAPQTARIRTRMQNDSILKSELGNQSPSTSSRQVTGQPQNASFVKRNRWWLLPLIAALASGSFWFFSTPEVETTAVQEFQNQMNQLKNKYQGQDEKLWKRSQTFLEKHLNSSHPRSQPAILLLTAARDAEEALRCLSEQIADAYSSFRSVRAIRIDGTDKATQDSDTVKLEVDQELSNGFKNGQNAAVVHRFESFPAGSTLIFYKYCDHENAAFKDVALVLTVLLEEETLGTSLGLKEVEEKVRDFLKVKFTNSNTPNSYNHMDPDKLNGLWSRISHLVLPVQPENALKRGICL
Chain of Alpha-bungarotoxin (Bungarus multicinctus) (P60615 whole entry, looked up): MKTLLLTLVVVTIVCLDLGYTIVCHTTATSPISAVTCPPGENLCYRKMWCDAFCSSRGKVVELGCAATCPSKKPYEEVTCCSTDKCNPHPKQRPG

As to `COc1ccc(C(=O)Nc2cccc(CN3C(=O)[C@@]4(O[C@@H](CCn5cc([C@H](O)c6ccccc6)nn5)[C@H]([Si](C)(C)c5ccc(OC)cc5)[C@H]4C)c4ccccc43)c2)cc1`, the composite z-score in assay [1] is -0.32; in assay [3] it was 0.534; in assay [4] it was -0.0819; in assay [5], -0.346; in assay [6], 0.0279; in assay [7], -0.262. In addition, the composite z-score in [8] was -0.205; in [9], 0.485; in assay [10], 0.935; with Albumin (Bos taurus), -0.455; in [12], 0.123; in assay [13], -0.053. In addition, the composite z-score is 0.113 in [14]; 1.16 in assay [15]; 0.0494 in assay [16]; 0.459 in the assay with Sam68 (KHDRBS1); 0.078 in assay [17]; 0.791 in assay [18]. The compound further yielded a z-score in assay [2] of -5.06. Also, in assay [11], the composite Z-score was 0.257 (inactive).

For the compound `O=P(NCC1(CC2(c3ccccc3)CO2)CC1)(c1ccccc1)c1ccccc1` (stereo not given), the composite z-score in assay [1] is -0.498; in assay [3], -1.79; in assay [4], -0.0905; in assay [5] it was 0.388; in assay [6], -0.0384; in [7] it was 0.826. Moreover, the composite z-score in [8] is -0.45; in assay [9], -0.225; in assay [10], -0.879; in the assay with Albumin (Bos taurus), 0.0287; in [12] it was -0.159; in assay [13] it was -0.0451. Moreover, the composite z-score was 0.692 in assay [14]; 2.49 in assay [15]; 0.106 in assay [16]; -0.31 in the assay with Sam68 (KHDRBS1); -0.821 in assay [17]; -0.805 in assay [18]. Moreover, the z-score in assay [2] was -1.17. The composite Z-score in assay [11] is -0.187 (inactive).

With `COC(=O)[C@@]1(Cc2ccc(F)cc2)[C@H]2c3cc(C(=O)N(C)C)n(CCc4c[nH]c5ccc(OC)cc45)c3C[C@H]2CN1C(=O)c1ccccc1`, the composite z-score in assay [1] is 1.47; in assay [3], -0.995; in [4], 1.72; in assay [5], 1.16; in [6], 0.27; in assay [7], 0.764. The composite z-score in assay [8] amounted to 1.7; in [9], 2.15; in assay [10], 1.04; with Albumin (Bos taurus) it was 0.655; in assay [12], 0.351; in [13], 0.317. Moreover, the composite z-score in assay [14] was 0.617; in assay [15] it was 2.74; in assay [16], 0.606; in the assay with Sam68 (KHDRBS1), 1.1; in [17], -0.705; in assay [18], -0.203. The same compound yielded a z-score in [2] of -1.94. Moreover, the composite Z-score in assay [11] is 0.0904 (inactive).

Regarding `O=C1OCCC/C=C\[C@H]2OC34C=CCN(CCN5CCOCC5)C(=O)[C@H]3N(CCO)C(=O)[C@@H]4C12` (stereo not given in full), the composite z-score is -0.359 in assay [1]; -0.416 in [3]; -0.0877 in assay [4]; 0.124 in [5]; -0.176 in assay [6]; -0.2 in [7]. Also, the composite z-score is 0 in assay [8]; -0.0137 in assay [9]; -0.938 in [10]; 0.394 with Albumin (Bos taurus); -0.346 in [12]; -0.211 in [13]. Besides, the composite z-score in assay [14] is 0.866; in assay [15], -0.0995; in [16] it was -0.0129; with Sam68 (KHDRBS1), -0.779; in [17] it was -0.601; in assay [18], -1.09. The compound also showed a z-score in assay [2] of 0.0112. Also, the composite Z-score in assay [11] is 0.0421 (inactive).

Turning to `COc1ccc(C#Cc2ccc3c(c2)[C@]2(C(=O)N3)[C@H](C(=O)N3CCN(c4ncccn4)CC3)[C@H]3C(=O)O[C@H](c4ccccc4)[C@H](c4ccccc4)N3[C@@H]2c2ccc(O)cc2)cc1`, the composite z-score is 1.4 in assay [1]; 0.169 in [3]; 1.23 in assay [4]; 0.0193 in assay [5]; 0.115 in assay [6]; 0.315 in [7]. Moreover, the composite z-score in [8] was -0.406; in assay [9], 0.399; in [10], 0.531; with Albumin (Bos taurus) it was 0.413; in assay [12] it was -0.184; in assay [13] it was 0.0086. Also, the composite z-score in assay [14] came out at 0.327; in assay [15] it was 1.19; in assay [16], 0.76; with Sam68 (KHDRBS1), 1.3; in [17], 0.7; in [18], 1.05. In assay [2], the z-score is -1.73. For the same compound, in assay [11], the composite Z-score is 0.345 (inactive).

With `CCCC[C@@H]1C[C@H]1[C@@H](NC(=O)c1ccccc1)c1ccccc1`, the composite z-score in assay [1] is 0.305; in assay [3] it was -0.137; in assay [4], -0.0221; in assay [5], 0.635; in assay [6] it was 0.298; in assay [7], 0.121. For the same compound, the composite z-score in assay [8] is 2.11; in assay [9], -0.192; in assay [10], 0.012; with Albumin (Bos taurus), 0.0945; in assay [12], 0.667; in assay [13], 0.253. Also, the composite z-score in [14] was -0.0524; in assay [15], 0.506; in assay [16], -0.159; with Sam68 (KHDRBS1) it was 0.138; in assay [17], -0.608; in assay [18], -0.482. The z-score in assay [2] is -0.978. The composite Z-score in [11] is 0.103 (inactive).

The values above are taken from PubChem BioAssay.
